Screening data as filed in PubChem.
L3MBTL1 inh: blocks human L3MBTL1 | Q9Y468 | AlphaScreen L3MBTL1–H3K9me1 peptide binding | Potency, µM (titrated, usually from 57.1 µM), for the others: top-dose activity, negative = inhibition, usual class: inhibitors | 230,000 tested, 0.66% active; further: on the % scale 0 is the no-effect control and ±100 the full control effect; nearly all actives have a fitted effect of over 60% in size
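AlphaScreen assay: L3MBTL1 (50 nM final) was preincubated 30 min at room temperature with biotinylated H3(1-15)K9me1 peptide (75 nM final), then 30 min with library compounds; streptavidin donor and nickel chelate acceptor beads (10 ug/mL final) added, 30 min dark.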
POLB inh: inhibitors of human DNA polymerase beta; Potency, µM (highest dose often 114 µM), without a hit: at the top dose activity change, negative = inhibition, usual class: inhibitors; 340,000 tested, 1.3% active; P06746; Pol beta primer extension/strand displacement, fluorescence kinetic; AID 485314; further: on the % scale 0 is the no-effect control and ±100 the full control effect
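Reaction started by 50 nM substrate onto compound-treated Pol beta (10 nM, 15 min preincubation, room temperature); plates read at 0 min and 10 min. Normalized concentration-effect data fitted by four-parameter Hill equation.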
Pol eta inh: inhibitors of human DNA polymerase eta. Q9Y253. recombinant Pol eta, fluorescent DNA replication assay. Potency, µM (doses to about 114 µM), for inactives: top-dose activity change, negative = inhibition, usual class: inhibitors. 390,000 tested, 1.2% active. AID 588591; further: on the % scale 0 is the no-effect control and ±100 the full control effect
Target sequence (Q9Y253 whole entry, looked up): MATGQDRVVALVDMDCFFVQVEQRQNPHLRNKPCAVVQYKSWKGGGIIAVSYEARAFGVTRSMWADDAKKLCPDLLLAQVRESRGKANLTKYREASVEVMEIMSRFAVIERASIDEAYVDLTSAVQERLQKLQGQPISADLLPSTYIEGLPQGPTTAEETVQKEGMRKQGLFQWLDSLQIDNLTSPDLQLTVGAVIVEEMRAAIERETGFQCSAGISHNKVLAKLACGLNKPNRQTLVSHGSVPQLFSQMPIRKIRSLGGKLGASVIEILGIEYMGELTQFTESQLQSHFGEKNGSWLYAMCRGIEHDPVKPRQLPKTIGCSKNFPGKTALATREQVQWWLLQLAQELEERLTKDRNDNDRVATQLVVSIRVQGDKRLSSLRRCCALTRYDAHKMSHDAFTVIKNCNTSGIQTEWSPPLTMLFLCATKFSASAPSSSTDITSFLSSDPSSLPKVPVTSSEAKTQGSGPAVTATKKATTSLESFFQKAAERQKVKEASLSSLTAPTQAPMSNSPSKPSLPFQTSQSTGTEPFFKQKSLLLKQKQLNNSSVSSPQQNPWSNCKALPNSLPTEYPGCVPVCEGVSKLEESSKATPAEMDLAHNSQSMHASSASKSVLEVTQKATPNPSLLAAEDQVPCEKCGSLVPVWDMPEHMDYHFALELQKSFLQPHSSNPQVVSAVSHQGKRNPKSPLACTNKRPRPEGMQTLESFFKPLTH
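Pol eta (10 nM) was preincubated with compounds for 15 min at room temperature, after which fluorescent replication substrate (50 nM final) was added to start the reaction. Fluorescence was read kinetically at 0 and 10 min.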
Pol kappa inh: DNA polymerase kappa (human) inhibition; purified Pol kappa, fluorescent DNA synthesis assay, 10 min; Potency, µM (doses to about 107 µM), for the others: at the top dose activity, negative = inhibition, most hits filed as inhibitors; 400,000 tested, 0.53% active; AID 588579; further: on the % scale 0 is the no-effect control and ±100 the full control effect
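10 nM Pol kappa was preincubated with compounds for 15 min at room temperature. Reaction started with 50 nM (final) substrate. Fluorescence read kinetically at 0 and 10 min.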
Pol iota inh: blocks human DNA polymerase iota activity. Potency, µM (titrated, usually from 115 µM), for the others: at the highest dose activity, negative = inhibition, most hits filed as inhibitors. Pol iota fluorescent replication assay, 10 min. Q9UNA4. AID 588590. 390,000 tested, 1% active
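Fluorescent replication assay read twice, at 0 min and 10 min after adding 50 nM (final) substrate. Enzyme (10 nM) and compounds were first incubated 15 min at room temperature; enzyme-free buffer wells were negative controls.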
WRN helicase inh: inhibitors of human WRN helicase; Q14191; WRN helicase unwinding, fluorescent forked duplex, kinetic; Potency, µM (doses to about 114 µM), for inactives: at the top dose activity change, negative = inhibition, usual class: inhibitors; 360,000 tested, 0.46% active; AID 651768; further: on the % scale 0 is the no-effect control and ±100 the full control effect; nearly all actives have a fitted effect of over 55% in size
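WRN at 20 nM final was preincubated with compound for 15 min at room temperature; reaction started with 100 nM forked duplex oligonucleotide carrying fluorophore and quencher plus 2 mM ATP (final). Unwinding followed kinetically by red fluorescence (ex 525/em 598 nm).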
Starred values were filed as active, the others as inactive; u = inconclusive; x = no result shown; [ ] = dose if it differs, or a comment. The list is not random: actives were taken first. Their share in the collection is about 2.5%. The call rests on the fitted dose curve; in most records, active means well fitted curve in the direction sought with a large enough effect; inconclusive means small, poorly fitted or top-dose-only effect, or another doubt; inactive means no such curve, though single readings can be large; an effect the other way counts as inactive or inconclusive. Potency means the concentration at half of the fitted maximal effect.

SMILES	L3MBTL1 inh	POLB inh	Pol eta inh	Pol kappa inh	Pol iota inh	WRN helicase inh
Cc1ccc(NC(=O)Cn2c(O)c(N=NC(=O)c3cc4ccccc4cc3O)c3ccccc32)cc1	-7%	u	u	-29%	u	-20%
COc1ccc(-c2noc(-c3ccc(N4CCCCC4)c([N+](=O)[O-])c3)n2)cc1	x	10%	-10%	-3%	-6%	x
O=c1nc(/C=C/c2cc([N+](=O)[O-])ccc2Cl)cc(C(F)(F)F)[nH]1	x	6%	22µM*	12%	u	-26%[57.1 µM]
Cc1ccc2[nH]c(O)c(N=NC(=O)c3ccc(NS(=O)(=O)c4cccs4)cc3)c2c1	x	3%	22µM*	-11%	u	-31%[57.1 µM]
O=C(O)CCc1ccc(-c2cccs2)n1-c1ccc(C(=O)O)cc1	-29%	u	32µM*	u	u	-8%[57.1 µM]
COc1ccc(N(C(=O)Cc2cccs2)C2C=CS(=O)(=O)C2)cc1 (stereo not drawn)	-20%	16µM*	u	-32%	u	u
O=C(COc1ccc(-c2ccccc2)cc1)NNC(=O)Nc1ccc(F)cc1F	x	8.9µM*	u	-2%	12%	-16%
O=c1[nH]c2cc(F)ccc2c2ccc(F)cc12	x	x	20µM*	-23%	u	-15%
Cc1ccc(/C=C(\CCC(=O)O)c2nc3ccccc3s2)cc1[N+](=O)[O-]	0%	3%	-11%	-15%	4%	-19%
O=[N+]([O-])c1ccc(/C=N/Nc2ccnc3cc(Cl)ccc23)o1	x	u	u	-22%	u	-11%[11.6 µM]
CCN(c1ccc(C)c(C)c1)S(=O)(=O)c1ccc2c(c1)CCN2C(=O)CCC(=O)O	x	89µM*	-12%	8%	7%	-7%
N#Cc1ccc2c(c1)C[C@]1(c3ccsc3)Oc3c(c(=O)oc4ccccc34)C2O1	x	2.8µM*	x	x	x	x
c1ccc(SCc2cc(-c3ccccc3)no2)cc1	7%[11.4 µM]	41%	-10%	-14%	25%	6%
Cc1oc2c(c1C(=O)c1ccc(Cl)cc1)C(=O)C(=O)c1ccccc1-2	-4%	32%	-14%	-8%	52%	-35%
CCOC(=O)C1=C(CSc2nc3c(cc2C#N)CN(C)CC3)OC(N)=C(C#N)C1c1ccncc1 (stereo not drawn)	-5%	u	u	u	32µM*	-29%
CC(=O)C(C(C)=O)C(NC(=O)c1cccnc1)(C(F)(F)F)C(F)(F)F	-6%	3%	-8%	-9%	-2%	89µM*
COc1ccc(/C=C2\SC(=S)N(CCCC(=O)Nc3ccccc3C(=O)O)C2=O)cc1OC	x	-1%	89µM*	3%	u	3%[11.6 µM]
CCN(CC(=O)Nc1ccc(OC)cc1)C(=O)c1ccc2c(=O)n3c(nc2c1)CCC3	3%	x	-4%	-15%	9%	13%
CCN(CC(=O)Nc1ccc(NC(C)=O)cc1)C(=O)c1c(C)nn(-c2ccc(F)cc2)c1Cl	26%	x	-22%	-14%	23%	7%
O=C(NN=C1c2ccccc2-c2ccccc21)c1ccccc1	3.2µM*	u	3%	-11%	4%	-9%
Cc1ccc2c3c(cccc13)-c1ccccc1C2=O	15%	-8%	-8%	2%	-5%	-27%[57.1 µM]
COc1ccc2c(c1)[nH]c1c(=O)n(Cc3ccncc3)cnc12	6%	-1%	3%	-13%	6%	0%
O=C(CSc1nc(=O)n2ccccc2n1)NCc1ccc2c(c1)OCO2	4%	x	-17%	5%	16%	-12%
Cc1ccc(C(=O)CN2C(=O)NC3(CCc4ccccc43)C2=O)s1 (stereo not drawn)	-1%	x	-8%	-14%	11%	7%
Cc1ccc(Cl)cc1N1CCN(C(=O)CSc2ccsc2[N+](=O)[O-])CC1	u	20µM*	22µM*	-33%	u	-23%
SMILES	L3MBTL1 inh	POLB inh	Pol eta inh	Pol kappa inh	Pol iota inh	WRN helicase inh
COc1cc(-c2noc(-c3ccc(N4CCCCC4)c([N+](=O)[O-])c3)n2)cc(OC)c1OC	x	45µM*	-20%	-31%	-28%	x
O=C(Nc1nc2c(F)cccc2s1)c1ccc([N+](=O)[O-])o1	30%	6%	5%	-19%	-28%	3%
CN(C)C(CNC(=O)CCOc1ccccc1)c1ccco1 (stereo not drawn)	-25%	u	u	79µM*	32µM*	-18%
Cc1cccc(C(=O)NCc2ccco2)c1	-6%[2.29 µM]	56µM*	u	-42%	u	-2%[11.6 µM]
Cc1ccc(S(=O)(=O)N2CCN(C(=O)CN3CCCSc4ccccc43)CC2)cc1	-9%	x	-10%	-13%	22%	u
CN1CCN(C2=CC3=CC(=C(C#N)C#N)CCC3CC2)CC1 (stereo not drawn)	x	0%	-5%	-4%	89µM*	-6%
CCN1CCN(C(=O)C2CCCN(S(=O)(=O)c3cc(Cl)ccc3Cl)C2)CC1 (stereo not drawn)	x	12%	-7%	0%	38%	-24%
Cc1cc(/C=C(/C#N)c2cccc(Cl)c2)c(C)n1C	1%	10%	-7%	-6%	20%	-3%[57.1 µM]
O=C(O)COc1ccccc1/C=N/NC(=O)COc1ccc(-c2ccccc2)cc1	x	u	50µM*	-1%	-7%	u
Cc1cccc(NC(=O)CSc2ncc3c(n2)-c2cc(Cl)ccc2N(C)S3(=O)=O)c1C	x	-5%	-12%	-8%	17%	x
CC(=O)Nc1ccc(Nc2ccc([N+](=O)[O-])cn2)cc1	-5%	4%	-10%	-2%	17%	-4%
O=C(C[n+]1csc2ccccc21)c1ccc(O)c(O)c1	x	x	x	25µM*	14µM*	x
Cc1cccc(-n2cnc3c(c2=O)c2nc4ccccc4nc2n3Cc2ccco2)c1	x	40µM*	u	-5%	u	-21%
O=C(CC12CC3CC(CC(Br)(C3)C1)C2)Nc1cccc(S(=O)(=O)NC2=NCCC2)c1	x	24%	1%	-4%	-17%	5%
O=C1C=CC(=O)N1c1ccc(Nc2ccccc2)cc1	x	x	1%	-20%	-16%	u
O=C(c1cc(-c2ccc(Br)cc2)n[nH]1)N1CCN(S(=O)(=O)c2ccc(Br)s2)CC1	x	35%	-6%	-17%	-7%	x
CCOc1ccc(CNC(=O)CCCc2cn(C)c3ccccc23)cc1	x	5%	-19%	1%	89%	1%
COc1ccc(-n2c(SCC(=O)C(C)(C)C)nc3c(sc(=S)n3-c3ccccc3)c2=O)c(OC)c1	x	-4%	-5%	1%	11µM*	-16%
Cc1ccc(NC(=O)CN2C(=O)S/C(=C\c3cc(C)n(-c4cccc(C(=O)O)c4)c3C)C2=O)cc1	-29%	45µM*	56µM*	-7%	u	u
